Tests used:
Test in all cases: SPOT peptide array binding signal intensity (averaged, normalized) (arbitrary units (background-subtracted, floor 0; scale differs between SH3 domains)); higher = stronger binding of the SH3 domain to the peptide
[1] = biological target: AgAbp1
In short: (§1)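 Binding signal is given in arbitrary units that differ between domains and is the normalized, background-subtracted spot intensity averaged across replicates. Each GST-SH3 fusion from one of four yeast species was made in E. coli BL21(DE3), purified on glutathione Sepharose and incubated at 10 μg/ml overnight at 4°C on cellulose-bound synthetic 15-mer peptides in which cysteines were replaced by serines. Detection used anti-GST antibody, an HRP anti-mouse secondary and luminol, followed by imaging and Genespotter quantification.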

[2] = biological target: AgBbc1
In short: as §1

[3] = biological target: AgBem1-D1
In short: as §1

[4] = biological target: AgBzz1-D1
In short: as §1

[5] = biological target: AgBzz1-D2
In short: as §1

[6] = biological target: AgCyk3
In short: as §1

[7] = biological target: AgFus1
In short: as §1

[8] = biological target: AgHof1
In short: as §1

[9] = biological target: AgHse1
In short: as §1

[10] = biological target: AgLsb1
In short: as §1

[11] = biological target: AgLsb4
In short: as §1

[12] = biological target: AgMyo5
In short: as §1

[13] = biological target: AgNbp2
In short: as §1

[14] = biological target: AgRvs167
In short: as §1

[15] = biological target: AgSho1
In short: as §1

[16] = biological target: AgSla1-D1-D2
In short: as §1

[17] = biological target: AgSla1-D3
In short: as §1

[18] = biological target: CaAbp1-D1
In short: as §1

[19] = biological target: CaAbp1-D2
In short: as §1

[20] = biological target: CaBbc1
In short: as §1

[21] = biological target: CaBem1-D1
In short: as §1

[22] = biological target: CaBzz1-D1
In short: as §1

[23] = biological target: CaBzz1-D2
In short: as §1

[24] = biological target: CaCyk3
In short: as §1

[25] = biological target: CaFus1
In short: as §1

[26] = biological target: CaHof1
In short: as §1

[27] = biological target: CaHse1
In short: as §1

[28] = biological target: CaLsb1
In short: as §1

[29] = biological target: CaLsb4
In short: as §1

[30] = biological target: CaMyo5
In short: as §1

[31] = biological target: CaNbp2
In short: as §1

[32] = biological target: CaRvs167
In short: as §1

[33] = biological target: CaRvs167-3
In short: as §1

[34] = biological target: CaSho1
In short: as §1

[35] = biological target: CaSla1-D1-D2
In short: as §1

[36] = biological target: CaSla1-D3
In short: as §1

[37] = biological target: ScAbp1
In short: as §1

[38] = biological target: ScBbc1
In short: as §1

[39] = biological target: ScBem1-D1
In short: as §1

[40] = biological target: ScBzz1-D1
In short: as §1

[41] = biological target: ScBzz1-D2
In short: as §1

[42] = biological target: ScCyk3
In short: as §1

[43] = biological target: ScFus1
In short: as §1

[44] = biological target: ScHof1
In short: as §1

[45] = biological target: ScHse1
In short: as §1

[46] = biological target: ScLsb1
In short: as §1

[47] = biological target: ScLsb2
In short: as §1

[48] = biological target: ScLsb3
In short: as §1

[49] = biological target: ScLsb4
In short: as §1

[50] = biological target: ScMyo3
In short: as §1

[51] = biological target: ScMyo5
In short: as §1

[52] = biological target: ScNbp2
In short: as §1

[53] = biological target: ScPex13
In short: as §1

[54] = biological target: ScRvs167
In short: as §1

[55] = biological target: ScSho1
In short: as §1

[56] = biological target: ScSla1-D1-D2
In short: as §1

[57] = biological target: ScSla1-D3
In short: as §1

[58] = biological target: SpAbp1-D1
In short: as §1

[59] = biological target: SpBbc1
In short: as §1

[60] = biological target: SpBzz1-D1
In short: as §1

[61] = biological target: SpBzz1-D2
In short: as §1

[62] = biological target: SpCyk3
In short: as §1

[63] = biological target: SpHof1
In short: as §1

[64] = biological target: SpHof1-2
In short: as §1

[65] = biological target: SpHof1-3
In short: as §1

[66] = biological target: SpHse1
In short: as §1

[67] = biological target: SpLsb1
In short: as §1

[68] = biological target: SpLsb4
In short: as §1

[69] = biological target: SpMyo1
In short: as §1

[70] = biological target: SpNbp2
In short: as §1

[71] = biological target: SpPex13
In short: as §1

[72] = biological target: SpRvs167
In short: as §1

[73] = biological target: SpSla1-D1-D2
In short: as §1

[74] = biological target: SpSla1-D3
In short: as §1

Q: What does the source list for RRSKSLPTTPGIRSG?
A: SPOT peptide array binding signal intensity [1]: 744; SPOT peptide array binding signal intensity [2]: 104; SPOT peptide array binding signal intensity [3]: 348; SPOT peptide array binding signal intensity [4]: 45; SPOT peptide array binding signal intensity [5]: 43; SPOT peptide array binding signal intensity [6]: 4; SPOT peptide array binding signal intensity [7]: 120; SPOT peptide array binding signal intensity [8]: 158; SPOT peptide array binding signal intensity [9]: 816; SPOT peptide array binding signal intensity [10]: 50.8; SPOT peptide array binding signal intensity [11]: 128; SPOT peptide array binding signal intensity [12]: ≤ 0; SPOT peptide array binding signal intensity [13]: 213; SPOT peptide array binding signal intensity [14]: 2.33; SPOT peptide array binding signal intensity [15]: 4520; SPOT peptide array binding signal intensity [16]: 469; SPOT peptide array binding signal intensity [17]: 1.75; SPOT peptide array binding signal intensity [18]: 1220; SPOT peptide array binding signal intensity [19]: 1180; SPOT peptide array binding signal intensity [20]: 216; SPOT peptide array binding signal intensity [21]: 54; SPOT peptide array binding signal intensity [22]: 292; SPOT peptide array binding signal intensity [23]: 115; SPOT peptide array binding signal intensity [24]: 17; SPOT peptide array binding signal intensity [25]: 450; SPOT peptide array binding signal intensity [26]: ≤ 0; SPOT peptide array binding signal intensity [27]: 31.5; SPOT peptide array binding signal intensity [28]: 3.5; SPOT peptide array binding signal intensity [29]: 276; SPOT peptide array binding signal intensity [30]: 7.5; SPOT peptide array binding signal intensity [31]: 430; SPOT peptide array binding signal intensity [32]: 15.2; SPOT peptide array binding signal intensity [33]: 55.5; SPOT peptide array binding signal intensity [34]: 1030; SPOT peptide array binding signal intensity [35]: 2240; SPOT peptide array binding signal intensity [36]: ≤ 0; SPOT peptide array binding signal intensity [37]: 261; SPOT peptide array binding signal intensity [38]: 19.2; SPOT peptide array binding signal intensity [39]: 54; SPOT peptide array binding signal intensity [40]: 25; SPOT peptide array binding signal intensity [41]: 27; SPOT peptide array binding signal intensity [42]: 96; SPOT peptide array binding signal intensity [43]: 163; SPOT peptide array binding signal intensity [44]: 1.25; SPOT peptide array binding signal intensity [45]: 1360; SPOT peptide array binding signal intensity [46]: 77; SPOT peptide array binding signal intensity [47]: 6; SPOT peptide array binding signal intensity [48]: 444; SPOT peptide array binding signal intensity [49]: 21; SPOT peptide array binding signal intensity [50]: 6.5; SPOT peptide array binding signal intensity [51]: ≤ 0; SPOT peptide array binding signal intensity [52]: 203; SPOT peptide array binding signal intensity [53]: 23.2; SPOT peptide array binding signal intensity [54]: 18.7; SPOT peptide array binding signal intensity [55]: 5840; SPOT peptide array binding signal intensity [56]: 4460; SPOT peptide array binding signal intensity [57]: 70.5; SPOT peptide array binding signal intensity [58]: 2040; SPOT peptide array binding signal intensity [59]: 6.5; SPOT peptide array binding signal intensity [60]: 226; SPOT peptide array binding signal intensity [61]: 0.5; SPOT peptide array binding signal intensity [62]: 5; SPOT peptide array binding signal intensity [63]: 2630; SPOT peptide array binding signal intensity [64]: 3020; SPOT peptide array binding signal intensity [65]: 1440; SPOT peptide array binding signal intensity [66]: 356; SPOT peptide array binding signal intensity [67]: 0.5; SPOT peptide array binding signal intensity [68]: 574; SPOT peptide array binding signal intensity [69]: 15.2; SPOT peptide array binding signal intensity [70]: 506; SPOT peptide array binding signal intensity [71]: 8.5; SPOT peptide array binding signal intensity [72]: 72.5; SPOT peptide array binding signal intensity [73]: 1620; SPOT peptide array binding signal intensity [74]: 15
